Data reported in PubChem BioAssay (Tox21).
“And” between values parts separate entries of the source, which are not always exact repeats. Equal entries are not always repeated. Inconclusive results are not listed. Unmarked numbers belong to inactive results. The source made the active and inactive calls. Calls come from the whole dose curve; as a rule, active = well fitted cell-killing curve with a large enough effect in the repeat runs; inconclusive = weak or mixed curves, or effect the other way; inactive = flat fitted curve, though single readings scatter.

Test: qHTS assay to identify small molecule antagonists of the androgen receptor (AR) signaling pathway using the MDA cell line in the presence of 0.5 nM R1881 - cell viability counter screen (AID 1259242); note: nearly all actives have a fitted effect of over 45% in size
Details: MDA-kb2 viability, CellTiter-Fluor protease fluorescence, 16 h; series mostly up to 92.4 µM; viability change, negative = cytotoxic: at the top concentration
Excerpt: U.S. Tox21 Program National Center for Advancing Translational Sciences [NCATS] NIH Chemical Genomics Center [NCGC] U.S. Environmental Protection Agency [EPA] National Institutes of Environmental Health Sciences [NIEHS] National Toxicology Program [NTP] U.S. Food and Drug Administration [FDA] Tox21 Assay Overview: Androgen receptor (AR) is an important member of the nuclear receptor family. Its signaling plays a critical role in AR-dependent prostate cancer and other androgen related diseases. Considerable attention has been given in the past decades to develop methods to study and screen for the environmental chemicals that have the potential to interfere with metabolic homeostasis, reproduction, developmental and behavioral functions. Therefore AR binding assay for screening androgen antagonists can be used to identify potential endocrine disruptors. MDA-kb2 cells (from ATCC, deposited by Wilson et al.) were used to screen for AR inhibitors against Tox21 compound libraries. These cells are human breast carcinoma cells that were stably transfected with a luciferase reporter gene under control of the MMTV promoter that contains response elements for both androgen receptor (AR) and glucocorticoid receptor (GR). The current screening for identification of AR inhibitors against Tox21 libraries used lower concentration of (0.5 nM) R1881 as a stimulator. The cytotoxicity of the Tox21 compound libraries against MDA-kb2 cell line was tested by measuring live-cell protease activity using CellTiter-Fluor assay in the same wells.
Tox21 Assay Protocol Summary: MDA-kb2 cells (cells cultured without CO2) were dispensed at 3,000 cells/well in 4 uL of culture medium into white wall/solid-bottom 1536-well plates (Corning Life Sciences, Corning, NY) using a Multidrop Combi (ThermoFisher Scientific, Waltham, MA) dispenser. After the assay plates were incubated at a 37C and 0% CO2 for 5 hr, 23 nL of compounds dissolved in DMSO, positive controls or DMSO only was transferred to the assay plate by a Pintool station (Kalypsys, San Diego, CA). The transfer of compounds was followed by the addition of 1 uL of 0.5 nM (final concentration) agonist (R1881)/culture medium using a Flying Reagent Dispenser (FRD, Aurora Discovery, San Diego, CA). The plates were incubated at 37C and 0% CO2 for 16 hr. For cytotoxicity assay, 1 uL of CellTiter-Fluor reagent (Promega Corporation, Madison, WI) was added to each well using the FRD and after 30 min incubation at 37C and 0% CO2, The fluorescence intensity was measured using ViewLux plate reader (PerkinElmer, Shelton, CT).
% is set by controls: 0 for no effect and ±100 for the full control effect; potency is the fitted concentration of half-maximal effect.

Row | Compound | viability change, negative = cytotoxic | Potency
1 | COc1cc(CC(C)N)c(OC)cc1Br (stereo not given) | -6.16% | –
2 | CC(C)(C#N)C(C)(C)C#N | 1.7% | –
3 | Cc1ccccc1 | 4.34% | –
4 | CC(Cc1ccccc1)NCc1ccccc1Cl (stereo not given) | 0.865% [at 42.5 µM] | –
5 | O=C(N[C@H]1CN2CCC1CC2)c1ccc2c(c1)OCCO2 | -3% | –
6 | COc1cc(C[C@@H](C)N)c(OC)cc1Br | -1.37% | –
7 | CCCCCCCCP(=O)(O)O | 0.991% | –
8 | Nc1ccc2c(c1)Cc1ccccc1-2 | 10.9% | –
9 | CCC[N+](CCC)(CCC)CCC | 4.91% | –
10 | N#CC(C#N)=C(C#N)C#N | -13.2% | –
11 | CCCC[N+]1(C)[C@@H]2CC(OC(=O)[C@H](CO)c3ccccc3)C[C@H]1[C@@H]1O[C@@H]12 (stereo not given in full) | 1.33% [at 42.5 µM] | –
12 | O=C1NC(=O)C(=O)C(=O)N1 | -0.729% | –
13 | CCc1ccccc1N | -5.27% | –
14 | c1ccc2c(c1)-c1cccc3cccc-2c13 | – | inactive
15 | CCCCC#N | 5.86% | –
16 | O=C=NC1CCCCC1 | -0.935% | –
17 | C[CH2][Hg][S]c1ccccc1C(=O)O | – | 17.2 µM (active) and 11.9 µM (active)
18 | CCC1(CC)C(=O)NC(=O)NC1=O | -1.39% [at 42.5 µM] | –
19 | CC(O)CN1CCN(CC(=O)[O-])CCN(CC(=O)[O-])CCN(CC(=O)[O-])CC1.[Gd+3] (stereo not given) | 4.67% [at 42.5 µM] | –
20 | C[Si](Cn1cncn1)(c1ccc(F)cc1)c1ccc(F)cc1 | – | inactive

Row | Compound | viability change, negative = cytotoxic | Potency
21 | Nc1ccccc1C(=O)OCCc1ccccc1 | – | inactive
22 | CCC(=O)O[C@@H]1C=C2CCC3C(CCC4(C)C3CC[C@@H]4OC(=O)CC)C2CC1 (stereo not given in full) | 3.91% [at 42.5 µM] | –
23 | O=C(O)COc1cc(Cl)c(Cl)cc1Cl | – | inactive
24 | NC(=S)c1c(Cl)cccc1Cl | -0.0709% | –
25 | CCCCNC(=O)OCC#CI | – | 60.8 µM (active)
26 | CON(C)C(=O)Nc1ccc(Cl)cc1 | -0.723% | –
27 | C#CC(O)(C=CCl)CC (stereo not given) | 2.88% [at 42.5 µM] | –
28 | O=C(Cc1ccccc1)OCCc1ccccc1 | 6.81% | –
29 | CCCCCCCCCCCCN(C)C | 1.65% | –
30 | COc1ccc(C(=O)c2c(C)n(CCN3CCOCC3)c3ccccc23)cc1 | -2.19% [at 42.5 µM] | –
31 | CC(C)c1ccc(NC(=O)N(C)C)cc1 | 0.296% | –
32 | CC(C)c1ccc(OP(=O)(Oc2ccc(C(C)C)cc2)Oc2ccc(C(C)C)cc2)cc1 | – | inactive
33 | C#C[C@]1(O)CC[C@H]2[C@@H]3CCC4=CC(=O)CCC4=C3C=C[C@@]21CC | -0.729% [at 42.5 µM] | –
34 | C[N+]1(CCF)[C@@H]2CC[C@H]1CC(OC(=O)C(O)(c1ccccc1)c1ccccc1)C2 (stereo not given in full) | 2.92% [at 42.5 µM] | –
35 | C=CCOC(=O)C(C)(C)OC(=O)c1cc(-n2c(=O)cc(C(F)(F)F)n(C)c2=O)ccc1Cl | -0.891% | –
36 | C1CS1 | -0.219% | –
37 | CNC(=O)Oc1cccc(N=CN(C)C)c1 | -15.9% | –
38 | CCCC[N+](CCCC)(CCCC)CCCC | -14.6% | –
39 | C=CCN1C[C@H](C)N([C@H](c2ccc(C(=O)N(CC)CC)cc2)c2cccc(OC)c2)C[C@H]1C | 1.1% [at 42.5 µM] | –
40 | C=CC(=O)OCC | -2.25% | –
